The nature of experiment [1]: resazurin metabolic signal in HepG2 cells – cell-based, resazurin fluorescence, 24 h, PK04 Diversity Set, profiling panel (AID 1172). To be noted: HepG2 viability, higher = more signal. On the technique in general: Alamar Blue is a resazurin reagent that responds to reducing activity.
Experiment [2] in a line: budding yeast growth changes without added modifier – OD600, strain BY4716, 24 h, basal condition, primary screen (AID 1173). To be noted: S. cerevisiae BY4716 growth, OD600, 24 h; higher = more signal, called active from +8 up or from −8 down.
Experiment [3] can be described thus: viability profiling in MM1S myeloma cells – cell-based, resazurin fluorescence, basal, 24 h, PK04 Diversity Set, profiling panel (AID 1174).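 Further: MM1S multiple myeloma cell line.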 The conditions noted are these: higher = more signal, called active from +8 up or from −8 down.
For experiment [4], the target named is Dihydroorotate dehydrogenase (quinone), mitochondrial (Plasmodium falciparum (isolate 3D7)) (UniProt Q08210). In words: inhibition of P. falciparum DHODH – biochemical, C-terminal His tag, absorbance 600 nm, primary screen (AID 1175).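 Further: recombinant parasite enzyme with a five histidine tag at its C terminus.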 To be noted: PfDHODH enzyme, DCIP absorbance 600 nm; higher = more signal, called active from +8 up or from −8 down.
Experiment [5] is described as follows: inhibition of PAO1 biofilm formation – strain PAO1, LB-PBS medium, absorbance 600 nm, primary screen (AID 1176). To be noted: P. aeruginosa PAO1 growth/biofilm, A600, 12 h; higher = more signal.
Experiment [6] can be described thus: growth modulation of vineyard yeast isolate – strain RM11-1a, OD600, basal, 24 h, primary screen (AID 1177).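 Further: cultures grown under basal conditions with no added stressor.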 To be noted: S. cerevisiae RM11-1a growth, OD600, 24 h; higher = more signal, called active from +8 up or from −8 down.
Experiment [7] in a line: growth of efflux-deficient E. coli DRC39 – strain DRC39, OD650, 24 h, E. coli filamentation inducers, primary screen (AID 1178).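 Further: growth measured as culture turbidity by optical density at 650 nm.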 To be noted: E. coli DRC39 acrAB, higher = more signal, called active from +8 up or from −8 down.
Experiment [8] is described as follows: growth of efflux-deficient E. coli DRC39 – strain DRC39, OD650, 48 h, E. coli filamentation inducers, primary screen (AID 1179).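 Further: screen aims at cell division blockers that make cells filament.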 The conditions noted are these: E. coli DRC39 delta-acrAB growth, higher = more signal, called active from +8 up or from −8 down.
Experiment [9] in a line: viability profiling in RPMI8226 myeloma cells – cell-based, resazurin fluorescence, basal, 24 h, PK04 Diversity Set, profiling panel (AID 1180).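 Further: RPMI8826 multiple myeloma cell line at 5000 cells per well.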 The conditions noted are these: higher = more signal.
Experiment [10] has as its target E3 ubiquitin-protein ligase XIAP (Homo sapiens) (UniProt P98170). Briefly: small molecules binding XIAP protein – biophysical, small-molecule microarray, fluorescence 635 nm, primary screen (AID 1181).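 Further: score merges 667 nm emission and signal to noise over triplicate slides.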 To be noted: higher = more signal.
The test system of experiment [11] is XIP peptide (Xip251-270) binding. In words: XIP fragment 251-270 binding compounds – biochemical, small-molecule microarray, fluorescence 635/667 nm, 0.1 µg/mL protein, primary screen (AID 1182). The conditions noted are these: fluorescent protein binding, 635 nm, higher = more signal, called active from +8 up or from −8 down.
In a further experiment the test system is XIP peptide (Xip251-270). In words: compounds binding XIP fragment 251-270 – biochemical, small-molecule microarray, fluorescence 635/667 nm, 0.5 µg/mL protein, primary screen (AID 1183). The conditions noted are these: fluorescence 635 nm, higher = more signal.
A short description of experiment [12]: blood-stage malaria parasite viability loss – strain 3D7, DAPI fluorescence, 100 nL, primary screen (AID 1184).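 Further: parasites grown inside human red blood cells in medium with human serum.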 To be noted: P. falciparum 3D7 growth, 3 d, higher = more signal.
Experiment [13] addresses Homeobox protein Hox-A13 (Mus musculus) (UniProt Q62424). Briefly: disruptors of Hoxa13 oligonucleotide interaction – biochemical, fluorescence polarization, labeled oligonucleotide, primary screen (AID 1185). To be noted: Hoxa13:DNA binding, 15 min, higher = more signal, called active from +8 up or from −8 down.
The nature of experiment [14]: blockers of DNA damage checkpoint Chk1 activation – imaging, HeLa, hydroxyurea, phospho-Chk1 antibody, percent positive cells, primary screen (AID 1186). The conditions noted are these: hydroxyurea-induced phospho-Chk1 immunofluorescence imaging, higher = more signal.
The nature of experiment [15]: blockers of DNA damage checkpoint Chk1 activation – imaging, HeLa, hydroxyurea, phospho-Chk1 nuclear intensity, primary screen (AID 1187). To be noted: hydroxyurea-induced phospho-Chk1 immunofluorescence imaging, higher = more signal.

The source made the active and inactive calls. Unless noted, how the calls were made is not given here.

Dihydroorotate dehydrogenase (quinone), mitochondrial (Plasmodium falciparum (isolate 3D7)), sequence (Q08210 whole entry, looked up): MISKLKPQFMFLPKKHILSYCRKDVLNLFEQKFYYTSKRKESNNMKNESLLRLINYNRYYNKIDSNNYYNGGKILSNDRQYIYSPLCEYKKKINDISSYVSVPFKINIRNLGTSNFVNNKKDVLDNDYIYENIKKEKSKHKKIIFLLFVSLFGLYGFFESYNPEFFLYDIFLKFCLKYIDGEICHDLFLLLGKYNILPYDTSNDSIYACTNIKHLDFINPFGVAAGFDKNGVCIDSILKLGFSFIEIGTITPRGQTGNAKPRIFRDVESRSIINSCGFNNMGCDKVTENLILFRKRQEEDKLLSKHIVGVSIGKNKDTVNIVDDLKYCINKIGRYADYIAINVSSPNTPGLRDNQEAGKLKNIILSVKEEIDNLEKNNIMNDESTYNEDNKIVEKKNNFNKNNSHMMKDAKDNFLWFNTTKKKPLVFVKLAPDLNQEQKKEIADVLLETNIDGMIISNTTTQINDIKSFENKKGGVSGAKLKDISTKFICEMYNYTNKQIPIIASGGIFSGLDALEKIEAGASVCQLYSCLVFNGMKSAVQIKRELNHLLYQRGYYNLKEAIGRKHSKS
Homeobox protein Hox-A13 (Mus musculus), sequence (Q62424 whole entry, looked up): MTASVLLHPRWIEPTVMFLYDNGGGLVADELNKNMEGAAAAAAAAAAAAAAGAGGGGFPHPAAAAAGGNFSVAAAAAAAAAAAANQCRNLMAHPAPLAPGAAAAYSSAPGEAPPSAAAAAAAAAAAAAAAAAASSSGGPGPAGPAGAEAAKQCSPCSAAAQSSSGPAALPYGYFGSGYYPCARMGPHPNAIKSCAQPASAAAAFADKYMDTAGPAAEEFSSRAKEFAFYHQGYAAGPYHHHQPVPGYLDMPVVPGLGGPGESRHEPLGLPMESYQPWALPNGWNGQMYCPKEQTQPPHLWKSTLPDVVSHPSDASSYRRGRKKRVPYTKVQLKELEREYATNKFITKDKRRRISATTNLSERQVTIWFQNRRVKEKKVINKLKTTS
E3 ubiquitin-protein ligase XIAP (Homo sapiens), sequence (P98170 whole entry, looked up, the tested form may be a part): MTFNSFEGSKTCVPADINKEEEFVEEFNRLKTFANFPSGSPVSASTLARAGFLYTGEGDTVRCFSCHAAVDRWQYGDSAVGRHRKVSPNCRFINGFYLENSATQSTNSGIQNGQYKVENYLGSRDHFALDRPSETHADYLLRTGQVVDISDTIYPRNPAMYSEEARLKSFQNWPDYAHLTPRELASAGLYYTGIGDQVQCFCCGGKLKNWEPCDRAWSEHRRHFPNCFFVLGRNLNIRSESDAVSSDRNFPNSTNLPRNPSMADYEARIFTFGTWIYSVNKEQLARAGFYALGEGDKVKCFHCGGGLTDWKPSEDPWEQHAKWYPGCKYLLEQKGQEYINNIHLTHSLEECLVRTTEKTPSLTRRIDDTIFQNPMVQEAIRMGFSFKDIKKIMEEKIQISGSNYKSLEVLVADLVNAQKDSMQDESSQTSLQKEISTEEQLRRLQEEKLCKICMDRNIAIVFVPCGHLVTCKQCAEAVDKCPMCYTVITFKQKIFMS

For the molecule `Cc1ccc(S[C@]2(C(=O)NCC(C)C)CC(=O)N(Cc3cc(C(F)(F)F)cc(C(F)(F)F)c3)[C@@H]2c2ccc(CO)cc2)cc1`, the z-score in experiment [1] was -0.0834; in [2], -0.58 (inactive); in [3], -0.656 (inactive); in experiment [5] it was 0.559 (inactive); in [6] it was -0.622 (inactive); in experiment [7], -0.995 (inactive). The z-score in [8] was -0.882 (inactive); in [9], -0.321; in [12] it was -0.309; in experiment [13], -2.19 (inactive); in experiment [14], -0.0406 (inactive); in experiment [15], -0.284 (inactive). The composite z-score in experiment [4] is -0.099 (inactive); in experiment [10] it was -0.142; in experiment [11] it was -0.0537 (inactive); in the experiment with XIP peptide (Xip251-270) it was 0.0501.
For the molecule `COc1ccc([Si](C)(C)[C@@H]2[C@@H](CC(=O)N3Cc4ccccc4C[C@H]3CO)O[C@]3(C(=O)N(Cc4cccc(N5CCC5=O)c4)c4ccccc43)[C@H]2C)cc1`, the z-score in [1] was -0.0715; in experiment [2], 0.984 (inactive); in experiment [3] it was -0.922 (inactive); in experiment [5], 2.04 (inactive); in experiment [6], 1.38 (inactive); in experiment [7], 0.249 (inactive). The z-score in experiment [8] is -0.0051 (inactive); in [9], -0.828; in experiment [12], -2.55; in experiment [13], -1.51 (inactive); in [14], -0.342 (inactive); in experiment [15], -0.0386 (inactive). Moreover, the composite z-score in experiment [4] was -3.46 (inactive); in experiment [10], 0.0819; in [11] it was 0.607 (inactive); in the experiment on XIP peptide (Xip251-270), 0.736.
In the case of `CN1C(=O)C2C=CC(C(O)c3c(F)cccc3Cl)N(NC(=O)OC(C)(C)C)C2C1=O` (centres undefined), the z-score is -0.417 in experiment [1]; 0.357 (inactive) in experiment [2]; -0.414 (inactive) in experiment [3]; 0.791 (inactive) in experiment [5]; 0.0301 (inactive) in experiment [6]; -0.775 (inactive) in [7]. The z-score in [8] is -0.181 (inactive); in experiment [9] it was -0.301; in experiment [12], 0.436; in experiment [13] it was -1.51 (inactive); in experiment [14], 0.0188 (inactive); in experiment [15], 0.0545 (inactive). Also, the composite z-score in experiment [4] was 0.17 (inactive); in experiment [10] it was 0.0951; in experiment [11] it was 1.69 (inactive); in the experiment with XIP peptide (Xip251-270) it was 0.836.
Consider `COc1ccc(C(=O)Nc2cccc(CN3C(=O)[C@]4(O[C@H](CCn5cc(CCO)nn5)[C@@H]([Si](C)(C)c5ccc(OC)cc5)[C@@H]4C)c4ccccc43)c2)cc1`, for which the z-score in experiment [1] is -6.31; in experiment [2], -7.34 (inactive); in [3] it was -9.11 (active); in [5], 1.12 (inactive); in experiment [6] it was 4 (inactive); in experiment [7], 0.216 (inactive). For the same molecule, the z-score in [8] is -0.883 (inactive); in experiment [9], -6.19; in [12] it was -2.72; in experiment [13] it was -4.83 (inactive); in experiment [14], -0.745 (inactive); in [15], -2.04 (inactive). Also, the composite z-score in experiment [4] is 2.2 (inactive); in [10], -0.173; in experiment [11], -0.16 (inactive); in the experiment on XIP peptide (Xip251-270), 0.249.
As for `O=C1OCCC/C=C\[C@H]2OC34C=CCN(c5ccc6ccccc6c5)C(=O)[C@H]3N(CCCCCO)C(=O)[C@@H]4C12` (some centres undefined), the z-score was 0.0877 in [1]; -0.801 (inactive) in experiment [2]; -0.377 (inactive) in experiment [3]; -0.649 (inactive) in experiment [5]; -0.878 (inactive) in [6]; 0.352 (inactive) in experiment [7]. Besides, the z-score in [8] was -0.005 (inactive); in [9] it was 0.408; in experiment [12], 1.73; in experiment [13], -4.94 (inactive); in experiment [14] it was 0.715 (inactive); in [15] it was -0.0708 (inactive). The composite z-score in experiment [4] was -0.338 (inactive); in experiment [10], -0.0541; in experiment [11] it was 0.0867 (inactive); in the experiment with XIP peptide (Xip251-270), 0.0861.
Take `O=C(CS)NCCCCCNC(=O)[C@@H]1C[C@@H]2C(=O)NCC(=O)N2[C@@H]1c1ccc(O)cc1`: the z-score in [1] was -0.701; in experiment [2], 0.272 (inactive); in experiment [3], -1.06 (inactive); in experiment [5], 1.5 (inactive); in experiment [6], -0.0231 (inactive); in experiment [7] it was -0.401 (inactive). Also, the z-score in experiment [8] is -1.04 (inactive); in [9], -0.492; in experiment [12] it was -1.16; in experiment [13] it was -1.43 (inactive); in [14], 0.258 (inactive); in experiment [15], 0.425 (inactive). The composite z-score in [4] was 0.424 (inactive); in [10] it was -0.0536; in experiment [11], 0.366 (inactive); in the experiment with XIP peptide (Xip251-270), 0.352.
With `CCOC(=O)C1=CC[C@@H](c2ccc(C(F)(F)F)cc2)N(S(=O)(=O)c2ccc(C)cc2)[C@H]1c1ccccc1`, the z-score is -0.333 in experiment [1]; 0.062 (inactive) in [2]; -2.34 (inactive) in experiment [3]; -0.0601 (inactive) in experiment [5]; -0.258 (inactive) in experiment [6]; -0.604 (inactive) in [7]. Also, the z-score in experiment [8] was -0.126 (inactive); in experiment [9], -5.04; in [12], -2.02; in [13], 0.759 (inactive); in [14], 0.0487 (inactive); in experiment [15] it was -0.516 (inactive). The composite z-score in experiment [4] was -0.296 (inactive); in experiment [10], -0.278; in [11], 0.544 (inactive); with XIP peptide (Xip251-270), 0.762.
For `CC(C)(C)OC(=O)CC[C@@]1(C(=O)N2CCCCC2)N=C(c2ccc(OCCCO)cc2)O[C@@H]1c1ccccc1`, the z-score in [1] is 0.426; in experiment [2] it was -0.563 (inactive); in experiment [3] it was -0.76 (inactive); in experiment [5], 0.935 (inactive); in experiment [6] it was 0.262 (inactive); in experiment [7] it was -0.174 (inactive). The z-score was -1.53 (inactive) in experiment [8]; 0.0487 in [9]; -2.03 in experiment [12]; -5.06 (inactive) in experiment [13]; -0.102 (inactive) in experiment [14]; -0.0985 (inactive) in experiment [15]. Moreover, the composite z-score in [4] was -0.159 (inactive); in [10] it was 0.138; in experiment [11], 0.671 (inactive); in the experiment with XIP peptide (Xip251-270), 0.267.
`CC1CC/C=C\[C@H]2OC34C=CCN(c5ccc6ccccc6c5)C(=O)[C@H]3N(CCO)C(=O)[C@@H]4C2C(=O)O1` (some centres undefined): the z-score in experiment [1] was -0.854; in experiment [2] it was -0.635 (inactive); in experiment [3], -1.03 (inactive); in experiment [5], 0.826 (inactive); in [6], -0.471 (inactive); in experiment [7] it was -0.726 (inactive). Also, the z-score was -0.867 (inactive) in experiment [8]; 0.0886 in experiment [9]; -0.607 in experiment [12]; -5.51 (inactive) in experiment [13]; -0.209 (inactive) in experiment [14]; -0.434 (inactive) in [15]. The composite z-score in [4] is -0.509 (inactive); in experiment [10], 0.0728; in [11], 0.866 (inactive); in the experiment on XIP peptide (Xip251-270) it was 0.492.

Source of the values: PubChem BioAssay.
